Results filed as inconclusive are left out. The source made the active and inactive calls. Calls follow the shape of the dose curve; as a rule, active = well fitted curve in the direction sought with a large enough effect (not every such curve was filed as active); inconclusive = small, poorly fitted or top-dose-only effect, or effect the other way, or another doubt; inactive = no such curve, though single readings can be large or run the other way.
Test: Cell viability assay for measurement of the protective activity of small molecules against cell death caused by Zika virus infection in human neural progenitor cells (hNPCs);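 also: 0% = ZIKV-infected cells without compound and 100% = uninfected cells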
Conditions: hNPC ZIKV-induced death protection, ATP luminescence, 72 h; series mostly up to 46.1 µM; protection, negative = more death: at the top concentration
Source text: National Center for Advancing Translational Sciences [NCATS] Johns Hopkins University School of Medicine Florida State University Assay Overview: Zika virus infection causes cell death in certain cell types including human neural progenitor cells (hNPCs), astrocytes, and astrocytoma cell line (SNB-19). This cell viability assay measures the ATP content (level) in human neural progenitor cells (hNPCs) using a luminescence readout that is proportional to viable cell numbers. Decrease in the luminescence signal after Zika virus infection indicates the cell death caused by Zika virus. Small molecule inhibitors […] the decreased luminescence signal after Zika virus infection, indicating the protective effect of that small molecule on the cell death caused by Zika virus infection. This observed protective effect of small molecules against Zika virus induced cell death may result from inhibition of virus replication or cellular response to the virus infection.
Assay Protocol Summary: The medium for hNPCs consists of DMEM/F12, N2 supplement (ThermoFisher, Cat.# 17502048), NEAA (ThermoFisher, Cat. # 11140050), 2 ug/ml heparin, 2 uM cyclopamine, and B27 (ThermoFisher, Cat. # 17504044). The ATP content assay kit (PerkinElmer, Cat.# 6016731) was used to determine cell viability. The reagent was reconstituted and prepared as described by the manufacturer. Cells were seeded in 384- or 1536-well assay plates and cultured at 37 C with 5% CO2 for 16 to 20 hours. The typical cell seeding density in the 1536-well plate assay is 350 cells/well in 3 ul medium for hNPCs in the tissue cultured treated/PDL coated plates. Compounds were added to cells and incubated for one hour before addition of ZIKV solution to cells (2 FFU/cell). After incubation at 37 C with 5% CO2 for 72 hours, the reagent mixture of the ATP content assay kit was added to each well, followed by incubation at room temperature for 10 minutes. The luminescence intensity of the assay plates was measured using a ViewLux plate reader (PerkinElmer). […] The percentage inhibitions of the decreased cell viability by small molecule inhibitors were then calculated.

Compound	protection, negative = more death
CCCCCCOc1ccccc1C(N)=O	4.91% (inactive)
O=C(O)CCC(=O)c1ccc(-c2ccccc2)cc1	0.919% (inactive)
C/C(=N\O)c1ccc(OCC(=O)N2CCCCC2)cc1	-29.6% (inactive)
COc1ccc(-c2cc(=O)c3c(O)cc(O)cc3o2)cc1O	-43.1% (inactive)
COc1ccc(CC2=NN3C([C@@H](CCc4ccccc4)[C@@H](C)O)=NC(C)C3C(=O)N2)cc1OC (stereo not given in full)	-42.9% (inactive)
O=c1c(-c2ccc(O)cc2)coc2cc(OC3O[C@H](CO)[C@H](O)[C@H](O)[C@H]3O)cc(O)c12 (stereo not given in full)	-70.7% (inactive)
Cc1cccc(/C=C/c2ccccc2)n1	-15.4% (inactive)
NC1CCC(Nc2nc(Nc3ccc(C(=O)N4CCCCC4)cc3)c3ncn(-c4cccc(F)c4)c3n2)CC1 (stereo not given)	-79.2% (inactive)
COc1cccc(-c2cc(=O)c3ccccc3o2)c1N	-47.7% (inactive)
CN(C)c1ccc(/C=C2\C(=O)Nc3ccccc32)cc1	-52.9% (inactive)
Cc1nc(-c2ccc(OCC(C)C)c(C#N)c2)sc1C(=O)O	-46.3% (inactive)
CC(C)OC(=O)CCCC=CC[C@@H]1[C@H](C=C[C@@H](O)COc2cccc(C(F)(F)F)c2)[C@H](O)C[C@@H]1O	-31% (inactive)
CN1CC(=O)N/C1=N/C(=O)Nc1cccc(Cl)c1	-11.7% (inactive)
O=C(Nc1ccc([N+](=O)[O-])cc1Cl)c1cc(Cl)ccc1O	-78.3% (inactive)
COc1ccc(NC(=O)/C=C/c2ccc(Cl)cc2)cc1	-28.4% (inactive)
CC(=O)OC(C)OC(=O)C(C)c1ccc(-c2ccccc2)c(F)c1 (stereo not given)	0.83% (inactive)
O=c1cc(-c2ccccc2)oc2cc(O)c(O)c(O)c12	-62.6% (inactive)
O[C@@H](COc1cccc2ncccc12)CN1CCN(C2c3ccccc3[C@@H]3[C@H](c4ccccc42)C3(F)F)CC1 (stereo not given in full)	-81.6% (inactive)
CC(C(=O)O)c1ccc(C(=O)c2cccs2)cc1 (stereo not given)	2.89% (inactive)
CC(O)=C(C#N)C(=O)Nc1ccc(C(F)(F)F)cc1	-61.6% (inactive)

Compound	protection, negative = more death
Nc1ccc(O)c(C(=O)O)c1	-0.677% (inactive)
CCC(C(=O)O)c1ccc(N2Cc3ccccc3C2=O)cc1 (stereo not given)	-9.9% (inactive)
Cc1oncc1C(=O)Nc1ccc(C(F)(F)F)cc1	-51.4% (inactive)
N#CC1(c2ccc(NC(=O)c3cccnc3NCc3ccncc3)cc2)CCCC1	-13.3% (inactive)
CC(=O)Oc1ccccc1C(=O)Nc1ncc([N+](=O)[O-])s1	-68.9% [at 88.3 µM] (inactive)
CC(C(=O)O)c1ccc(-c2ccccc2)c(F)c1 (stereo not given)	-5.89% (inactive)
O=C(c1ccccc1)c1ccc2n1CCC2C(=O)O (stereo not given)	-6.75% (inactive)
Cc1c(C(=O)O)c(O)cc2c1C(=O)c1c(O)c([C@@H]3O[C@H](CO)[C@@H](O)[C@H](O)[C@H]3O)c(O)c(O)c1C2=O	-7.65% (inactive)
Cc1ccc2c(n1)Oc1ccc(C(C)C(=O)OCC(=O)N(C)C)cc1C2 (stereo not given)	-34.7% (inactive)
O=C(O)c1cc([N+](=O)[O-])ccc1NCCCc1ccccc1	-2.84% (inactive)
CN(C)c1ccc2cc(C(=O)N[C@@H](CCCN=C(N)CCl)C(=O)NCc3ccccc3)ccc2c1	-80.2% (inactive)
CCN(CC)c1ccc(C(=C2C=CC(=[N+](CC)CC)C=C2)c2cc(S(=O)(=O)O)ccc2S(=O)(=O)[O-])cc1	-44.4% (inactive)
Cc1cccc(C#Cc2ccccc2)n1	6.09% (inactive)
CCN1CCC(n2cc(CNc3cc(Cl)c4ncc(C#N)c(Nc5ccc(F)c(Cl)c5)c4c3)nn2)CC1	-77.7% (inactive)
Nc1ccc(N=Nc2ccccc2)c(N)n1	-38.4% (inactive)
CN(C)CCCSc1ccccc1NC(=O)/C=C/c1ccccc1	8.23% (inactive)
OCc1ccc(-c2ccc(-c3ccc(CO)s3)o2)s1	-81.6% (inactive)
CCC(C)SSc1ncc[nH]1 (stereo not given)	-78% (inactive)
O=C(O)c1ccccc1Nc1cccc(C(F)(F)F)c1	2.86% (inactive)
Oc1ccc(/C=C/c2cc(O)cc(O)c2)cc1	-73.8% (inactive)
